A short description of assay [1]: blockers of cellular phospholipid synthesis – cell-based, LOPAC library, screen 4, primary screen (AID 1347384; call rule not given here). To be noted: animal cells, phospholipid biosynthesis inhibition screen; at 10 µM.
Assay [2] can be described thus: MELAS cybrid and Rieske KO viability enhancers – cell-based, MELAS cybrids, Rieske KO mouse fibroblasts, CellTiter-Glo, primary screen (AID 1508586).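 Note: z relative to plate mean and SD of compound and empty wells.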 The following applies: low glucose. In general terms: ATP-based viability assays read luminescence as a measure of living cells.
The mark [3] stands for this setting: MELAS cybrid survival, CellTiter-Glo 48 h, stronger effect = higher value.
Where [4] appears, read: Rieske KO mouse fibroblast survival, CellTiter-Glo 72 h.

Values joined by “and” are separate entries in the source; they are usually repeats but may differ in a detail not shown here. Equal entries are not always repeated. More than one record can exist for a structure, and the calls need not agree. Active and inactive are the calls of the source.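 Rule for the calls, unless noted: active = mean z-score across replicates of 1.96 or higher in either the MELAS or the Rieske mutant cell line; inactive = the rest.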

On to `Brc1c(NC2=NCCN2)ccc2nccnc12`, for which the compound was called inactive in assay [1]. The z-score in assay [2] (setting [3]) is -0.224 (inactive) and -0.413 (inactive); in assay [2] (setting [4]), -0.21 and -1.29.
For the compound `CCCCC1C(=O)N(c2ccccc2)N(c2ccccc2)C1=O`, the compound was classed as inactive in assay [1]. Besides, the z-score in assay [2] (setting [3]) is 0.0284 (inactive) and -1.01 (inactive) and 0.0538 (inactive); in assay [2] (setting [4]) it was 0.0743 and -0.296 and -0.0136.
Regarding `CN1CCC[C@@H]1CCO[C@](C)(c1ccccc1)c1ccc(Cl)cc1`, the z-score in assay [2] (setting [3]) is -0.745 (inactive) and -0.186 (inactive); in assay [2] (setting [4]), 0.0285 and -0.556.
For `COc1cc(C(=O)OCCCN2CCCN(CCCOC(=O)c3cc(OC)c(OC)c(OC)c3)CC2)cc(OC)c1OC`, in assay [1], the outcome was inactive. The z-score is 0.925 (inactive) and 0.274 (inactive) in assay [2] (setting [3]); 0.203 and 0.937 in assay [2] (setting [4]).
With `COc1ccccc1OCC(O)CO` (configuration not stated), the z-score in assay [2] (setting [3]) is -0.233 (inactive) and 0.795 (inactive) and 1.3e-05 (inactive); in assay [2] (setting [4]), -0.0145 and 0.521 and -0.435.
Take `O=C1[C@H]2CCCC[C@H]2C(=O)N1CCCCN1CCN(c2nsc3ccccc23)CC1`: the z-score is 1.02 (inactive) in assay [2] (setting [3]) and 0.693 in assay [2] (setting [4]).
The like results for `COC(=O)C1=C(C)NC(C)=C(C(=O)O[C@@H]2CCCN(Cc3ccccc3)C2)[C@@H]1c1cccc([N+](=O)[O-])c1` were, in that order, 0.772 (inactive) and 0.352.
`COc1ccc(CCN2CCC(Nc3nc4ccccc4n3Cc3ccc(F)cc3)CC2)cc1`: the z-score is -0.668 (inactive) and -0.11 (inactive) in assay [2] (setting [3]); -1.26 and 1.21 in assay [2] (setting [4]).
As for `COC(=O)[C@H]1[C@H]2C[C@@H]3c4[nH]c5cc(OC)ccc5c4CCN3C[C@H]2C[C@@H](OC(=O)c2cc(OC)c(OC)c(OC)c2)[C@@H]1OC`, the result in assay [1] was inactive. The values for the z-score in assay [2] (setting [3]) and in assay [2] (setting [4]) were 0.355 (inactive) and 1.28, respectively.
Take `CCc1nn(CCCN2CCN(c3cccc(Cl)c3)CC2)c(=O)n1CCOc1ccccc1`: the z-score in assay [2] (setting [3]) is -0.135 (inactive) and 0.202 (inactive); in assay [2] (setting [4]), -0.202 and -0.42.
With `Cc1ncc([N+](=O)[O-])n1CC(O)CCl` (configuration not stated), the z-score in assay [2] (setting [3]) was -0.127 (inactive) and -0.079 (inactive); in assay [2] (setting [4]) it was -0.152 and -0.097.
As to `CSc1ccc2c(c1)C(N1CCN(C)CC1)Cc1ccccc1S2` (configuration not stated), the call in assay [1] was inactive. Further, the z-score was -0.294 (inactive) and -0.887 (inactive) in assay [2] (setting [3]); 0.279 and -1.2 in assay [2] (setting [4]).
For `Clc1ccc2c(c1)CCc1cccnc1C2=C1CCNCC1`, the z-score in assay [2] (setting [3]) was -0.116 (inactive) and -0.424 (inactive) and -0.172 (inactive); in assay [2] (setting [4]), -0.231 and 0.543 and -0.35.
`O=C1NCC2(CCN(CCc3ccccc3)CC2)O1`: the compound was classed as inactive in assay [1]. Also, the z-score in assay [2] (setting [3]) is -0.249 (inactive) and 0.534 (inactive); in assay [2] (setting [4]) it was -0.174 and -0.0853.
As for `CCO/C([O-])=N/c1c[n+](N2CCOCC2)no1`, the z-score in assay [2] (setting [3]) is 0.408 (inactive) and -0.37 (inactive); in assay [2] (setting [4]), 0.123 and -0.771.
For the compound `O=C(CCCN1CCN(c2ccccn2)CC1)c1ccc(F)cc1`, the z-score in assay [2] (setting [3]) is -0.275 (inactive) and -0.83 (inactive) and 0.232 (inactive); in assay [2] (setting [4]), -0.169 and 0.0955 and 0.456.
With `OCc1cc(C(O)CNCCCCCCOCCCCc2ccccc2)ccc1O` (configuration not stated), the result in assay [1] was inactive. In addition, the z-score in assay [2] (setting [3]) was 0.496 (inactive) and 0.0699 (inactive); in assay [2] (setting [4]), -0.33 and 0.063.
With `COc1ccc(CN2CCN(C(c3ccc(F)cc3)c3ccc(F)cc3)CC2)c(OC)c1OC`, the z-score in assay [2] (setting [3]) is -0.49 (inactive) and -0.685 and -0.348 (inactive); in assay [2] (setting [4]), -0.282 and 2.06 and 1.06.
Consider `CN(C)C(=O)Oc1cccc([N+](C)(C)C)c1`, for which the result in assay [1] was inactive. In addition, the z-score was 0.498 (inactive) and -0.72 (inactive) in assay [2] (setting [3]); 0.395 and -0.634 in assay [2] (setting [4]).
For the compound `CC(=O)O[C@]1(C(C)=O)CC[C@H]2[C@@H]3C=C(Cl)C4=CC(=O)CC[C@]4(C)[C@H]3CC[C@@]21C`, the z-score in assay [2] (setting [3]) was -0.83 (inactive); in assay [2] (setting [4]), 0.517.
`CC(=O)OCC(=O)NCCCOc1cccc(CN2CCCCC2)c1`: the z-score in assay [2] (setting [3]) is -0.52 (inactive) and 0.36 (inactive) and 0.133 (inactive); in assay [2] (setting [4]), -0.102 and 0.209 and -1.07.
For the compound `C[N+](C)(C)CCOC(N)=O`, the call in assay [1] was inactive. Moreover, the z-score is -0.544 (inactive) and -0.486 (inactive) in assay [2] (setting [3]); -1.06 and 1.01 in assay [2] (setting [4]).
With `OCCOCCN1CCN(C2=Nc3ccccc3Sc3ccccc32)CC1`, the z-score is -0.365 (inactive) and 0.666 (inactive) and 0.0103 (inactive) in assay [2] (setting [3]); -0.209 and 0.244 and 1.08 in assay [2] (setting [4]).
With `C#CCN(C)Cc1ccccc1`, the outcome in assay [1] was inactive. For the same compound, the z-score in assay [2] (setting [3]) is -0.298 (inactive) and 0.205 (inactive); in assay [2] (setting [4]) it was -0.334 and 0.464.
For `CCc1oc2ccccc2c1C(=O)c1cc(Br)c(O)c(Br)c1`, the z-score is -0.224 (inactive) and 0.135 (inactive) in assay [2] (setting [3]); -0.158 and -0.137 in assay [2] (setting [4]).
For the compound `CC(=O)NS(=O)(=O)c1ccc(N)cc1`, the z-score is -0.241 (inactive) and 0.341 (inactive) in assay [2] (setting [3]); -0.167 and 0.175 in assay [2] (setting [4]).
Take `CNC1(C)C2CCC(C2)C1(C)C` (configuration not stated): in assay [1], the outcome was inactive. For the same compound, the z-score in assay [2] (setting [3]) was -0.287 (inactive) and -0.243 (inactive); in assay [2] (setting [4]) it was 0.191 and -0.476.
As to `COc1ccc(CN(CCN(C)C)c2ccccn2)cc1`, in assay [1], the outcome was inactive. Further, the z-score is 0.327 (inactive) and -0.721 (inactive) in assay [2] (setting [3]); 0.0359 and 0.287 in assay [2] (setting [4]).
`c1ccc(CN(CC2=NCCN2)c2ccccc2)cc1`: the z-score is 0.519 (inactive) and -0.255 (inactive) and -0.229 (inactive) in assay [2] (setting [3]); -0.208 and -0.144 and -0.113 in assay [2] (setting [4]).
For the compound `CC(=O)Oc1ccc(C(c2ccc(OC(C)=O)cc2)c2ccccn2)cc1`, the z-score in assay [2] (setting [3]) was -0.393 (inactive) and -0.251 (inactive) and -0.144 (inactive); in assay [2] (setting [4]), -0.124 and -0.26 and 0.348.
As to `Nc1ccc(N=Nc2ccccc2)c(N)n1`, the z-score in assay [2] (setting [3]) was 3.05 (active) and 0.049 (inactive) and 2.48 (active); in assay [2] (setting [4]), 0.473 and -0.21 and 1.1.
For the compound `CCCCNc1ccc(C(=O)OCCN(C)C)cc1`, the result in assay [1] was inactive. The z-score in assay [2] (setting [3]) is -0.338 (inactive) and -0.454 (inactive); in assay [2] (setting [4]), -0.0172 and -0.0428.

These data come from PubChem BioAssay.
